# Reference: PubChem BioAssay (EPA / NIEHS)
# Records with an inconclusive call do not appear. The source made the active and inactive calls. The calls were made as follows, unless noted: active = hit-call score of the fitted dose curve at least 0.9, where 1 is the maximum; inconclusive = response in the unintended direction; inactive = score below 0.9.
# How the values were obtained:
# [1] = target: human Peroxisome Proliferator-activated Receptor alpha (PPARa), PPARA (gene 5465) (UniProt Q07869); assay: ATG_PPARa_TRANS: Attagene TRANS-FACTORIAL HepG2 Assay for human Peroxisome Proliferator-activated Receptor alpha (PPARa) (AID 2283001);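 as to AC50: potency for gain of reporter signal over DMSO so agonist or activator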
# How it was run: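 HepG2 cells transiently transfected with multiplexed GAL4-UAS reporter units and chimeric NR-Gal4 constructs were dosed for 24 h. Reporter mRNA was measured by RT-PCR with fluorescent labelling and capillary electrophoresis; gain of signal fitted against DMSO.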
# [2] = target: human Peroxisome Proliferator-activated Receptor delta (PPARd), PPARD (gene 5467) (UniProt Q03181); assay: ATG_PPARd_TRANS: Attagene TRANS-FACTORIAL HepG2 Assay for human Peroxisome Proliferator-activated Receptor delta (PPARd) (AID 2283002)
# How it was run: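 Measured quantity: GAL4-UAS reporter transcript induction in HepG2 after 24 h chemical dosing, with NR-Gal4 chimeras supplied by transient transfection. Detection by RT-PCR and capillary electrophoresis; upward fit against DMSO.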
# [3] = target: human Retinoic Acid Receptor beta (RARb), RARB (gene 5915) (UniProt P10826); assay: ATG_RARb_TRANS: Attagene TRANS-FACTORIAL HepG2 Assay for human Retinoic Acid Receptor beta (AID 2283004)
# How it was run: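 Transient transfection of HepG2 with multiple reporter units → chemical dosing, 24 h → total RNA isolation → RT with oligo(dT) → reporter-specific PCR, 6-FAM primer extension, HpaI digest → capillary electrophoresis. Positive direction vs DMSO control.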
# [4] = target: Retinoic acid receptor alpha (Homo sapiens) (UniProt P10276); assay: ATG_RARa_TRANS: Attagene TRANS-FACTORIAL HepG2 Assay for human Retinoic Acid Receptor alpha (RARa) (AID 2283005)
# How it was run: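 HepG2 cells transiently transfected with multiple reporter units expressing chimeric RARα-GAL4 fusion, with GAL4-UAS-driven reporters. After 24 h compound exposure, reporter mRNA induction quantified by RT-PCR and capillary electrophoresis with fluorescent labeling; gain-of-signal fitted relative to DMSO control.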
# [5] = target: Nuclear receptor subfamily 1 group I member 2 (Homo sapiens) (UniProt O75469); assay: ATG_PXR_TRANS: Attagene TRANS-FACTORIAL HepG2 Assay for human Pregnane X Receptor (PXR) (AID 2283008)
# How it was run: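 Measures mRNA induction of a GAL4-UAS-driven reporter in human HepG2 cells transiently expressing PXR fused to Gal4, following 24 h treatment. DMSO served as negative control and baseline.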
# [6] = target: human Retinoic Acid Receptor gamma (RARg), RARG (gene 5916) (UniProt P13631); assay: ATG_RARg_TRANS: Attagene TRANS-FACTORIAL HepG2 Assay for human Retinoic Acid Receptor gamma (RARg) (AID 2283009);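 as to AC50: AC50 is for reporter induction above DMSO meaning RARg activation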
# How it was run: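 HepG2 cells transiently transfected with multiplexed reporter units expressing chimeric RARg-GAL4 and GAL4-UAS-driven reporters; 24 h compound exposure. Reporter mRNA quantified by RT-PCR with fluorescent labelling and capillary electrophoresis; gain-of-signal fitted relative to DMSO baseline.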
# [7] = target: Peroxisome proliferator-activated receptor gamma (Homo sapiens) (UniProt P37231); assay: ATG_PPARg_TRANS: Attagene TRANS-FACTORIAL HepG2 Assay for human Peroxisome Proliferator-activated Receptor-gamma (PPARg) (AID 2283007)
# How it was run: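 Endpoint reflects upward reporter mRNA change versus DMSO controls. Setup: transiently transfected HepG2, GAL4-UAS reporters driven by chimeric NR-Gal4, 24 h incubation, RT-PCR with capillary electrophoresis read-out.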
# [8] = BSK_4H_Eotaxin3: BioMAP Diversity Plus: 4H Assay for Eotaxin 3 Biomarker Activity (AID 2283000; active = hit-call score of the fitted dose curve at least 0.9, where 1 is the maximum; inactive = score below 0.9;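 as to outcome: CCL26 protein level quantified by ELISA in parallel with SRB cytotoxicity check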); conditions: primary human endothelial cells (HUVEC); actives raise or lower the signal
# How it was run: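 Chemicals were added to human umbilical vein endothelium cultures, and Eotaxin-3 was quantified by ELISA at 24 h. Values were derived by bidirectional fitting with DMSO serving as negative control and activity baseline.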
# [9] = read-out: Intercellular Adhesion Molecule 1 (ICAM1), ICAM1 (gene 3383); assay: BSK_3C_ICAM1: BioMAP Diversity Plus: 3C Assay for Intercellular Adhesion Molecule 1 (ICAM1) Biomarker Activity (AID 2283003; active = hit-call score of the fitted dose curve at least 0.9, where 1 is the maximum; inactive = score below 0.9); conditions: primary human endothelial cells (HUVEC); actives raise or lower the signal
# How it was run: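 Primary human umbilical vein endothelial cells in the BioMAP 3C system were exposed to chemicals for 24 h, then ICAM-1 was quantified by ELISA. Activity was fitted bidirectionally against the DMSO negative control baseline.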
# Chain of human Retinoic Acid Receptor beta (RARb), RARB (gene 5915) (P10826 whole entry, looked up): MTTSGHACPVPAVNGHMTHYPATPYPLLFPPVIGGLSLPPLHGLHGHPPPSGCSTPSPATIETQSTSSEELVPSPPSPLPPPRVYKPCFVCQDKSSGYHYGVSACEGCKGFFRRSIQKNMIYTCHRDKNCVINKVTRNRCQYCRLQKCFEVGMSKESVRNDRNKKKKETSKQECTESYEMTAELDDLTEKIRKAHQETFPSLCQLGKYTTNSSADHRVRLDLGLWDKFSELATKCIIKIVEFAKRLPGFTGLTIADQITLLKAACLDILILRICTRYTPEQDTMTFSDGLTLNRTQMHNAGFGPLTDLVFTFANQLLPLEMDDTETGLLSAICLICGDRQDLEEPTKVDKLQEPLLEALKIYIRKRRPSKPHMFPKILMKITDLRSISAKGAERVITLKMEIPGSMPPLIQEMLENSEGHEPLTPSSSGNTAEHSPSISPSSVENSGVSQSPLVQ
# Chain of human Retinoic Acid Receptor gamma (RARg), RARG (gene 5916) (P13631 whole entry, looked up, the tested form may be a part): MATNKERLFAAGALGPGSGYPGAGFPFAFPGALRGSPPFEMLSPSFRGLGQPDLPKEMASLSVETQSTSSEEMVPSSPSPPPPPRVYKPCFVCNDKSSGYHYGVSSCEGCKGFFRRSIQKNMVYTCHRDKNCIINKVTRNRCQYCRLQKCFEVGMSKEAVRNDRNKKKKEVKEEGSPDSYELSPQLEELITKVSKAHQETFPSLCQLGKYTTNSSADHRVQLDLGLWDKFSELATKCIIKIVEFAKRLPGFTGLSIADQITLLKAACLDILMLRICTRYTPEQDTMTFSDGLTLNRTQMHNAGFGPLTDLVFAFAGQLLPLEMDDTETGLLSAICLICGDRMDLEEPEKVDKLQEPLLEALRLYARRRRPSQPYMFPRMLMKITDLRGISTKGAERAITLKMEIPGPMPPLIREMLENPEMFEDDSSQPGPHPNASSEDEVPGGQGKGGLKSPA
# Chain of human Peroxisome Proliferator-activated Receptor delta (PPARd), PPARD (gene 5467) (Q03181 whole entry, looked up, the tested form may be a part): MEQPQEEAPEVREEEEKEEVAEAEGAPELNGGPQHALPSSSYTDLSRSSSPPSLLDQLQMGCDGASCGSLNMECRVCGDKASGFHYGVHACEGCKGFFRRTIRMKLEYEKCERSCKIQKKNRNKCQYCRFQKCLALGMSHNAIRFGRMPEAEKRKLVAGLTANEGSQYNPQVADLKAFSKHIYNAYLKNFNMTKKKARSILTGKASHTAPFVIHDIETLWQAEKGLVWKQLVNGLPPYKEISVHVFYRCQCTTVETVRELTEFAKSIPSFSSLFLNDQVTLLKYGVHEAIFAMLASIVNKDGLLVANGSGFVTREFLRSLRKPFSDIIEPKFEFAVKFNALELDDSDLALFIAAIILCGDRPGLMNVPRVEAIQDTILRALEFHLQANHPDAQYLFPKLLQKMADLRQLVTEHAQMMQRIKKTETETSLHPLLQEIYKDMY
# Chain of Nuclear receptor subfamily 1 group I member 2 (Homo sapiens) (O75469 whole entry, looked up, the tested form may be a part): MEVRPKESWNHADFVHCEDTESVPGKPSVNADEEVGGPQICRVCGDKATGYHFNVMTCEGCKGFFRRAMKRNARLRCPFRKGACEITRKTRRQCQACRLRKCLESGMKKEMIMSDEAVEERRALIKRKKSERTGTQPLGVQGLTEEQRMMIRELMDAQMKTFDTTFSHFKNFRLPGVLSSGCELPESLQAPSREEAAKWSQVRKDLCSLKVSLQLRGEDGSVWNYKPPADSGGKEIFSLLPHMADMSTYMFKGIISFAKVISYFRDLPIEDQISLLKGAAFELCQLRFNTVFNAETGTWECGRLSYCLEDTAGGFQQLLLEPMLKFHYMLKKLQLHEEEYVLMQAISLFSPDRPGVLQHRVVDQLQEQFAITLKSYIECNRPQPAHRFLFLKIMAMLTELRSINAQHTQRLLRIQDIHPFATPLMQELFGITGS
# Chain of Retinoic acid receptor alpha (Homo sapiens) (P10276 whole entry, looked up, the tested form may be a part): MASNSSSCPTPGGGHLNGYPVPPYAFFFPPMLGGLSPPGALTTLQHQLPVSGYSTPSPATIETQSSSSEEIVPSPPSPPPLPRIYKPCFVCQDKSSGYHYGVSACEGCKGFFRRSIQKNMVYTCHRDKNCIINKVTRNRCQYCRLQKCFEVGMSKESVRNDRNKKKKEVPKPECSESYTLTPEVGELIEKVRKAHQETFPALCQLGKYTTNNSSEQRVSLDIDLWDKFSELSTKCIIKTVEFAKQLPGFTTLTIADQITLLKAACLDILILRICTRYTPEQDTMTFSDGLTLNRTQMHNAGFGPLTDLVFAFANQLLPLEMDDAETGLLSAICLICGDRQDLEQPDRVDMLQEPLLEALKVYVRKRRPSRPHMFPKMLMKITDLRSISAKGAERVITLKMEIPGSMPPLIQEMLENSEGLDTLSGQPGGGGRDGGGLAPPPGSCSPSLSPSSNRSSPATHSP
# Chain of human Peroxisome Proliferator-activated Receptor alpha (PPARa), PPARA (gene 5465) (Q07869 whole entry, looked up, the tested form may be a part): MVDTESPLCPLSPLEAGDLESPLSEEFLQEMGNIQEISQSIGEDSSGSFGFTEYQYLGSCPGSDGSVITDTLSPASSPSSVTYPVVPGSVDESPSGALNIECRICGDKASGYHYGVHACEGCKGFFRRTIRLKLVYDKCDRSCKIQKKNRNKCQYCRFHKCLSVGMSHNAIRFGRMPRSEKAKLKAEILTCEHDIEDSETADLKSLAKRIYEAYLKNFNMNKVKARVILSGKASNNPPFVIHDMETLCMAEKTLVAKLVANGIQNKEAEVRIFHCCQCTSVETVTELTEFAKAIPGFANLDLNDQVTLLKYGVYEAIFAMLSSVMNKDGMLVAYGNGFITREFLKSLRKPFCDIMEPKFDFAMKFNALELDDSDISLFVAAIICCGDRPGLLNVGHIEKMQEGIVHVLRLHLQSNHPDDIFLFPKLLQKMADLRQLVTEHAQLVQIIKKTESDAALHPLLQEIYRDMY
# Chain of Peroxisome proliferator-activated receptor gamma (Homo sapiens) (P37231 whole entry, looked up, the tested form may be a part): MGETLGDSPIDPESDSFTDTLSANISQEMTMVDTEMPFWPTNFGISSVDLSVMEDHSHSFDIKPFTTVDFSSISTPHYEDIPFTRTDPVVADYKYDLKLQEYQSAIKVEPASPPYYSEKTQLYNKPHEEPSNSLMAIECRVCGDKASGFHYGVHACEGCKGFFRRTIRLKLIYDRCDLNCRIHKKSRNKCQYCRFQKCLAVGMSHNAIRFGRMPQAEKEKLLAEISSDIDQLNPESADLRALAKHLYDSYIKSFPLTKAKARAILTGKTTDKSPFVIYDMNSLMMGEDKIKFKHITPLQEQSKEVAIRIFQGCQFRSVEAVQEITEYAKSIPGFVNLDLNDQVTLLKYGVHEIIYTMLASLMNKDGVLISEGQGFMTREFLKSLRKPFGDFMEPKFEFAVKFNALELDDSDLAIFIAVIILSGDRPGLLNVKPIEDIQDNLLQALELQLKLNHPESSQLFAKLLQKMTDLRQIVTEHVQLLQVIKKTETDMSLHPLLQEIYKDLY
smiles,measurement,setting,value
CN1CCc2cccc3c2[C@H]1Cc1ccc(O)c(O)c1-3,outcome,[1],inactive
same,outcome,[2],inactive
same,outcome,[3],inactive
same,outcome,[4],inactive
same,outcome,[5],inactive
same,AC50,[6],775 nM (active)
CCCC(O)C(CC)CO (stereo unspecified),outcome,[1],inactive
same,outcome,[2],inactive
NC(N)=NC(N)=NCCc1ccccc1,outcome,[1],inactive
same,outcome,[2],inactive
same,outcome,[4],inactive
same,outcome,[5],inactive
same,outcome,[6],inactive
Cc1cc(O)c2c(c1)C(=O)c1cc(O)cc(O)c1C2=O,AC50,[1],27.5 µM (active)
same,outcome,[2],inactive
same,outcome,[3],inactive
same,outcome,[4],inactive
same,AC50,[5],6.34 µM (active)
same,outcome,[6],inactive
CC(=N[Si](C)(C)C)O[Si](C)(C)C,outcome,[1],inactive
same,outcome,[2],inactive
ClCCOCCOCCCl,outcome,[1],inactive
same,outcome,[2],inactive
same,outcome,[3],inactive
same,outcome,[4],inactive
same,outcome,[7],inactive
CC(C)Cc1ccccc1,outcome,[1],inactive
same,outcome,[2],inactive
same,outcome,[3],inactive
same,outcome,[4],inactive
same,outcome,[5],inactive
CCCCOCCOCCOCCO,outcome,[1],inactive
same,outcome,[2],inactive
same,outcome,[3],inactive
same,outcome,[7],inactive
CCOC(=O)COC(=O)c1ccccc1C(=O)OCC,outcome,[1],inactive
O=C(O)C1=NN(c2ccc(S(=O)(=O)O)cc2)C(=O)C1,outcome,[1],inactive
same,outcome,[2],inactive
same,outcome,[7],inactive
C=C(C)C(=O)OCCC(F)(F)C(F)(F)C(F)(F)C(F)(F)C(F)(F)C(F)(F)C(F)(F)C(F)(F)F,outcome,[8],inactive
same,outcome,[9],inactive
CC=CC(=O)C1=C(C)C=CCC1(C)C,outcome,[8],inactive
same,outcome,[9],inactive
same,outcome,[5],inactive
CCCCOCCOCCO,outcome,[8],inactive
same,outcome,[9],inactive
same,outcome,[3],inactive
same,outcome,[4],inactive
same,outcome,[6],inactive
CCCCC1CCCCC(=O)O1 (stereo unspecified),outcome,[1],inactive
same,outcome,[2],inactive
same,outcome,[4],inactive
same,AC50,[7],47.4 µM (active)
same,outcome,[5],inactive
same,outcome,[6],inactive
CCCCCCCCCCCCCC(=O)OCC,outcome,[1],inactive
same,outcome,[2],inactive
same,outcome,[3],inactive
same,outcome,[4],inactive
same,outcome,[6],inactive
CCO[Si](CC)(OCC)OCC,outcome,[1],inactive
same,outcome,[2],inactive
same,outcome,[3],inactive
same,AC50,[5],2.84 µM (active)
CC(=O)Oc1c(C)c(C)c2c(c1C)CC[C@@](C)(CCC[C@H](C)CCC[C@H](C)CCCC(C)C)O2,outcome,[1],inactive
same,outcome,[2],inactive
same,outcome,[3],inactive
same,outcome,[4],inactive
same,outcome,[7],inactive
same,outcome,[5],inactive
CCCCCCCCCCCCOC(C)=O,outcome,[1],inactive
same,outcome,[2],inactive
same,outcome,[4],inactive
same,outcome,[5],inactive
same,outcome,[6],inactive
O=C(O)C(F)(F)OC(F)(F)C(F)(F)OC(F)(F)C(F)(F)C(F)(F)C(F)(F)F,outcome,[8],inactive
same,outcome,[9],inactive
O=S(=O)(O)C(F)(F)C(F)(F)OC(F)(F)C(F)(F)F,outcome,[8],inactive
same,outcome,[9],inactive
CCn1cc(C(=O)O)c(=O)c2ccc(C)nc21,outcome,[8],inactive
same,outcome,[9],inactive
same,outcome,[3],inactive
same,outcome,[7],inactive
same,outcome,[5],inactive
CCOC(=O)C(=O)OCC,outcome,[1],inactive
same,outcome,[2],inactive
C=C1CC/C=C(\C)CC[C@@H]2[C@@H]1CC2(C)C,AC50,[8],28.8 µM (active)
same,AC50,[9],35 µM (active)
same,outcome,[7],inactive
same,AC50,[5],19.8 µM (active)
CCOCC(C)O (stereo unspecified),outcome,[1],inactive
same,outcome,[2],inactive
COc1ccc(OC)cc1,outcome,[1],inactive
same,outcome,[2],inactive
same,outcome,[7],inactive
CC1(C)CC(N)CC(C)(CN)C1 (stereo unspecified),outcome,[1],inactive
same,outcome,[2],inactive
same,outcome,[7],inactive
same,outcome,[5],inactive
same,outcome,[6],inactive
CCCc1ccc(O)cc1,outcome,[1],inactive
same,outcome,[2],inactive
same,outcome,[7],inactive
same,outcome,[5],inactive
CCCCCCCCSCc1cc(C)c(O)c(CSCCCCCCCC)c1,outcome,[1],inactive
same,outcome,[2],inactive
same,outcome,[7],inactive
same,outcome,[5],inactive
COC(=O)C(C)Oc1ccc(Oc2ncc(C(F)(F)F)cc2Cl)cc1 (stereo unspecified),outcome,[1],inactive
same,outcome,[2],inactive
same,AC50,[7],48.9 µM (active)
same,AC50,[5],40.6 µM (active)
CC(C)(C)C1CCC(O)CC1 (stereo unspecified),outcome,[1],inactive
same,outcome,[2],inactive
same,outcome,[5],inactive
O=Cc1ccccc1O,outcome,[1],inactive
same,outcome,[2],inactive
same,outcome,[7],inactive
same,outcome,[5],inactive
same,outcome,[6],inactive
NS(=O)(=O)c1cc(C(=O)O)c(NCc2ccco2)cc1Cl,outcome,[1],inactive
same,outcome,[2],inactive
same,outcome,[5],inactive
CCC(=O)OC(C)(C)C1CC=C(C)CC1 (stereo unspecified),outcome,[1],inactive
same,outcome,[2],inactive
same,outcome,[7],inactive
same,AC50,[5],33.1 µM (active)
CC(C)(C)c1ccc(S)cc1,outcome,[1],inactive
same,outcome,[2],inactive
same,outcome,[7],inactive
same,outcome,[5],inactive
CN(C)C(=O)Nc1ccccc1,outcome,[1],inactive
same,outcome,[2],inactive
same,outcome,[5],inactive
CN(C)CCC=C1c2ccccc2CCc2ccccc21,outcome,[1],inactive
same,outcome,[2],inactive
same,AC50,[5],24 µM (active)
CCNC(=S)NCC,outcome,[1],inactive
same,outcome,[2],inactive
same,outcome,[5],inactive
C=CC(=O)OCCCCCC,outcome,[1],inactive
same,outcome,[2],inactive
same,outcome,[5],inactive
[O-]/[N+](=N\O)c1ccccc1,outcome,[1],inactive
same,outcome,[2],inactive
same,AC50,[7],16.6 µM (active)
same,outcome,[5],inactive
O=C(OCc1ccccc1)c1ccccc1O,outcome,[1],inactive
same,outcome,[2],inactive
same,AC50,[5],62.7 µM (active)
CC(C)N1C(=O)c2ccccc2C1=O,outcome,[1],inactive
same,outcome,[2],inactive
same,outcome,[7],inactive
same,outcome,[5],inactive
C/C=C(\C)C(=O)OC/C=C(\C)CCC=C(C)C,outcome,[1],inactive
same,outcome,[2],inactive
same,AC50,[7],12.3 µM (active)
same,outcome,[5],inactive
O=S(=O)(O)CCCN1CCOCC1,outcome,[1],inactive
same,outcome,[2],inactive
same,outcome,[5],inactive
